High-throughput results (PubChem)
HIV RNase H inh-1 – inhibitors of HIV-1 reverse transcriptase RNase H. RT-RNase H RNA/DNA duplex cleavage, fluorescence. inhibition, % at 10 µM. actives 1.9% (n = 65,000). AID 565; in the data active means inhibition above about 50%
HIV RNase H inh-2 – confirmation of HIV-1 reverse transcriptase RNase H inhibitors; Recombinant RT RNase H, fluorescent RNA/DNA duplex cleavage; inhibition, % at 10 µM; shares compounds with HIV RNase H inh-1; actives 39% (n = 1,000); AID 651; in the data active means inhibition above about 48%
An asterisk follows results filed as active; ? = inconclusive. This excerpt belongs to a sample that is enriched for hits.

SMILES | HIV RNase H inh-1 | others
CCCc1nnc2n1N=C(c1ccc(OC)c(OC)c1)CS2 | -17
O=C(CSc1ncn[nH]1)Nc1ccccc1C(=O)O | -7
O=C(CNS(=O)(=O)c1ccc(Br)s1)N1CCN(c2ncccn2)CC1 | -9
CC1(C)Cc2c(sc3nc(SCC(=O)NCc4ccco4)n(-c4ccccc4)c(=O)c23)CS1 | 13
O=C(O)CN(Cc1ccccc1)S(=O)(=O)c1ccc(F)cc1 | 34
COc1ccccc1-n1c(C)nnc1SCC(=O)Nc1cccc(C(C)=O)c1 | -20
O=c1oc2ccccc2c(O)c1CN1CCCCC1 | 1
CC(C)c1nc2sc3c(SCC(=O)NCc4ccco4)ncnc3c2c2c1CCC2 | 71* | HIV RNase H inh-2=35*
O=C(c1ccco1)N(Cc1cc2ccccc2[nH]c1=O)C1CCCCC1 | 0
COc1ccc(Cn2c(CCC(=O)NCc3ccco3)nc3cccnc32)cc1 | -6
COc1ccc(NC(=O)CN(C)S(=O)(=O)c2ccc3c(c2)OCCO3)c2ncccc12 | -1
CCCc1cc(C(N)=O)c(NC(=O)c2ccco2)s1 | 48
COc1cccc(-c2nnc(SCC(=O)N3CC(C)CC(C)C3)o2)c1 (centres undefined) | -3
O=C(OCCN=C1NS(=O)(=O)c2ccccc21)C1CC(=O)N(c2ccc(Cl)cc2)C1 (centres undefined) | -7
COc1ccccc1CN1C(=S)SC(C)(C)C1NO (centres undefined) | -30
O=C(O)C1C2C=CC(O2)C1C(=O)Nc1ccc(S(=O)(=O)Nc2ccccc2)cc1 (centres undefined) | 58* | HIV RNase H inh-2=16
COc1ccc(-c2cc(C(=O)Nc3c(C)nn(Cc4ccc(Cl)cc4)c3C)no2)cc1 | 62* | HIV RNase H inh-2=-6
CCSc1nnc(NC(=O)c2csc3c2CCCC3)s1 | 62* | HIV RNase H inh-2=?
Cc1cc(C(=O)NCCC2=CCCCC2)c(C)o1 | -21
Cc1cccc(OCC(=O)Nc2cccc(-c3nnc(-c4ccccc4)o3)c2)c1C | 71* | HIV RNase H inh-2=66*
CCOc1ccc(OCC)c(NC(=O)c2ccc(CNc3c(N4CCOCC4)c(=O)c3=O)cc2)c1 | -16
CN1CCN(C2=C(Cl)C(=O)N(c3ccc(Cl)cc3)C2=O)CC1 | 82* | HIV RNase H inh-2=40
COc1ccc(NCc2cc3ccccc3[nH]c2=O)cc1 | -6
CC(c1ccccc1)C1C(C#N)=C(N)OC2=C1C(=O)CC(C)(C)C2 (centres undefined) | -7
COC(=O)NC1CSCC1OC(=O)CN1C(=O)c2ccccc2C1=O (centres undefined) | -12
SMILES | HIV RNase H inh-1 | others
CCCOc1ccc(C2C(C#N)=C(N)Oc3nc[nH]c(=O)c32)cc1OC (centres undefined) | -10
Oc1ccccc1C1=Nc2ncnn2C(c2ccccc2)C1 (centres undefined) | -8
c1ccc(OCc2nn3c(-c4ccncc4)nnc3s2)cc1 | -19
CCC(Oc1ccccc1)C(=O)Nc1ccc(-c2nnc(-c3ccco3)o2)cc1 (centres undefined) | 11
c1ccc(COc2ccc(CNn3cnnc3)cc2)cc1 | -16
Cc1cc(C(=O)N2CCOCC2)n(-c2ccccc2)n1 | -7
O=C(NCC1CCC(C(=O)O)CC1)c1cccnc1 (centres undefined) | -18
O=C(NCC1CCS(=O)(=O)C1)NCC1CCS(=O)(=O)C1 (centres undefined) | 10
COc1ccccc1NC(=O)c1cc2ccc(O)cc2o/c1=N\O | -12
COc1ccc(CC(=O)Nc2ccc(-c3noc(COc4ccccc4C)n3)cc2)cc1 | 28
O=C(O)Cn1c(O)c(C=Nc2ccccc2)sc1=S | -3
CCN1C(=O)Cc2cc(S(=O)(=O)N3CCOCC3)ccc21 | -2
CCCOc1c(OC)cccc1C1CC(=O)Nc2cc(OC)c(OC)c(OC)c21 (centres undefined) | 66* | HIV RNase H inh-2=35
COc1cccc(CSc2nnc(-c3ccco3)n2C)c1 | -3
Nc1nc(C2CC2)c(Sc2sc(N)nc2C2CC2)s1 | -21
CC1(C)CC(=O)C2=C(C1)OC1=C(C(=O)CC(C)(C)C1)C2c1ccc(O)cc1O | 56* | HIV RNase H inh-2=-8
CSc1nnc2c3cc(C)ccc3n(Cc3ccccc3)c2n1 | 50* | HIV RNase H inh-2=-3
Cc1nn(-c2ccccc2)c(-c2ccccc2)c1C(=O)O | 6
Cc1ccc(NC(=O)CCc2c(C)nc3ncnn3c2C)nc1 | -18
CCSc1ccccc1C(=O)Nc1cc(C)on1 | -4
O=C(NCc1ccccc1)N1CCn2c(nc3ccccc32)C1 | -11
O=C(CCCN1C(=O)c2cccnc2C1=O)N1CC(=O)N(CCc2ccccc2)C(=O)C1 | -3
CC(C)CN(C(=O)COC(=O)c1cc2ccccc2oc1=O)C1CCS(=O)(=O)C1 (centres undefined) | 0
COc1cc(OC)nc(NC(=O)CSc2nnc(-c3ccccc3)n2C2CCCCC2)n1 | 12
COCCn1c(CN2CCN(c3ccccc3F)CC2)nc2c1c(=O)n(C)c(=O)n2C | -9
SMILES | HIV RNase H inh-1 | others
CC(=O)c1ccc(OCCCC(=O)OCC(=O)N2CCN(c3ccccc3)CC2)cc1 | -1
Cc1ccccc1NS(=O)(=O)c1cc(S(C)(=O)=O)ccc1Cl | 0
COc1ccc(-c2cn3c(C)c(C(=O)NCc4ccc5c(c4)OCO5)sc3n2)cc1 | 7
COC(=O)CSc1nc2c(c(-c3ccc(C)o3)c1C#N)CCCC2 | -48
Nc1c(C(=O)N2CCOCC2)sc(=S)n1-c1ccccc1 | 95* | HIV RNase H inh-2=65*
Cc1ccc(-n2ncc3c(=O)n(Cc4ccccn4)cnc32)cc1C | -4
Cc1ccc(-c2cc(C(=O)NC3=NCCS3)c3cc(Br)ccc3n2)o1 | 95* | HIV RNase H inh-2=80*
CCOC(=O)Cc1csc(NC(=O)c2cccc(N3C(=O)CCC3=O)c2)n1 | -17
Cc1cc(C)nc(SC2=CS(=O)(=O)c3ccccc32)n1 | -19
N#CCCN1CCN(C(=S)c2ccc(-c3cccc(Cl)c3)o2)CC1 | -4
CC1=CCC2C(=O)N(c3ccc(C)c(Br)c3)C(=O)C2C1 (centres undefined) | -3
COc1ccc(Cc2nnc(NC(=O)c3ccco3)s2)cc1OC | 5
O=C(CSc1ccccc1)Nc1ccc(S(=O)(=O)NCC2CCCO2)cc1 (centres undefined) | -10
CC12C(=O)N(c3nccs3)C(=O)C1C1C=CC2C1 (centres undefined) | -3
COc1cc2c(c(OC)c1)C(c1cccc(OC)c1OC)CC(=O)N2 (centres undefined) | -44
C=C(C)CSc1nnc(-c2ccccc2)n1N | 38
O=C(Nc1nnc(CC(=O)N2CCOCC2)s1)c1cccs1 | -2
Fc1ccc(CSc2nc3ncccc3[nH]2)cc1 | 61* | HIV RNase H inh-2=13
CCc1nnc(NC(=O)c2ccc(S(=O)(=O)N(CC)Cc3ccccc3)cc2)o1 | 22
Cc1nc2ccccn2c1/C(O)=C1\C(=O)C(=O)N(CCCN(C)C)C1c1ccc(Cl)cc1 (centres undefined) | -6
CCOC(=O)N1CCC(NC(=O)Cc2ccc(-n3c(=O)[nH]c4ccccc4c3=O)cc2)CC1 | -6
